Tau fibril ThT: qHTS for Inhibitors of Tau Fibril Formation, Thioflavin T Binding; recombinant tau K18 P301L, heparin-induced fibrillization, ThT fluorescence; Potency, µM (titrated, usually from 57.4 µM), for inactives: top-dose activity, negative = inhibition, hits mostly inhibitors; 270,000 tested, 2.1% active; further: potency means the concentration at half of the fitted maximal effect; nearly all actives have a fitted effect of over 55% in size
Target sequence (P10636 561-689 P618L limits assumed): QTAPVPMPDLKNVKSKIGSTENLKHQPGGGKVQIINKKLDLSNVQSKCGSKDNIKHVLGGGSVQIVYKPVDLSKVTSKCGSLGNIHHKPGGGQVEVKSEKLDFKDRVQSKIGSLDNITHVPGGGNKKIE
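Tau K18 P301L fragment (15 uM unlabeled plus 0.24 uM Alexa 594-labeled) in 100 mM sodium acetate pH 7 with compound, fibrillization induced by 20 uM heparin for 6 hr at 37 C. Thioflavin T (30 uM) added, fluorescence read after 1 hr (ex 450, em 510 nm).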
FBPA coupling cs: qHTS Assay for Inhibitors of Fructose-1,6-bisphosphate Aldolase from Giardia Lamblia: Coupling assay counterscreen. activity change, negative = inhibition, % at 58.2 µM, hits read low. coupling enzyme system counterscreen, AmpLite Red fluorescence. AID 2472, 2010. 290,000 tested, 0.67% active; in the data active means activity change below about -30%
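Compounds tested against the coupling enzymes alone at 57.5 uM final; readout was AmpLite Red fluorescence (525/598 nm) after 20 min at RT.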
Sfp PPTase inh: qHTS Assay for Inhibitors of Bacillus subtilis Sfp phosphopantetheinyl transferase (PPTase); Biochemical Sfp PPTase activity, qHTS; Potency, µM, for the others: largest response in the series, negative = inhibition, actives largely listed as inhibitors; 310,000 tested, 3.5% active; AID 1490, 2009;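 further: the enzyme is Sfp with the accession as filed and its product quenches rhodamine fluorescence; potency means the concentration at half of the fitted maximal effect; 0% = enzyme reaction without inhibitor and -100% = no enzyme wells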
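Buffer: 50 mM Hepes-Na pH 7.6, 10 mM MgCl2, 0.01% Nonidet P-40, 0.01% BSA. Enzyme 15 nM, pre-exposed to compound 15 min; substrates then added and fluorescence change tracked over 30 min.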
Tau fluor cs: Counterscreen qHTS for Inhibitors of Tau Fibril Formation, Fluorescence Polarization; tau K18 P301L Alexa594 fluorescence, heparin fibrillization; Potency, µM (titrated, usually from 57.7 µM), inactives show at the top dose activity change, negative = decrease; 280,000 tested, 0.93% active; AID 1463, 2008; further: potency means the concentration at half of the fitted maximal effect; nearly all actives have a fitted effect of over 55% in size
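Human tau K18 P301L (15 uM unlabeled, 0.24 uM Alexa 594-labeled) in 100 mM sodium acetate pH 7 with 20 uM heparin, 6 hr at 37 C. ThT 30 uM added, 1 hr ambient; Alexa 594 FP and total fluorescence read at 555/632 nm.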
Tau fibril FP: qHTS for Inhibitors of Tau Fibril Formation, Fluorescence Polarization. Potency, µM (titrated, usually from 57.7 µM), without a hit: at the highest dose activity, negative = inhibition, actives largely listed as inhibitors. Microtubule-associated protein tau (Homo sapiens), P10636. K18 P301L tau heparin fibrillization, Alexa594 FP, 6 h. AID 1468, 2008. 280,000 tested, 0.39% active; further: potency means the concentration at half of the fitted maximal effect; nearly all actives have a fitted effect of over 55% in size
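Read-out: fluorescence polarization of Alexa 594-labeled tau (0.24 uM), 555 nm excitation, 632 nm emission. Mixtures held 15 uM unlabeled K18 P301L, compound and 20 uM heparin, pH 7 acetate buffer, incubated 6 hr at 37 C.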
Starred values were filed as active, the others as inactive; ? = inconclusive; nt = no result given; [ ] = remark or other dose. Rows were chosen to be rich in hits. Some 5.2% of all compounds tested hit in one or more screens of this group. Unless noted, the call rests on the fitted dose curve; in most records, active means well fitted curve in the direction sought with a large enough effect; inconclusive means small, poorly fitted or top-dose-only effect, or another doubt; inactive means no such curve, though single readings can be large; an effect the other way counts as inactive or inconclusive. Unless noted, on the % scale 0 is the no-effect control and ±100 the full control effect.

SMILES	Tau fibril ThT	FBPA coupling cs	Sfp PPTase inh	Tau fluor cs	Tau fibril FP
O=C(Nc1ccc(F)cc1)Nc1ccc([N+](=O)[O-])cn1	-17.8%	-2.3	-5.2%	-18.6%	1.9%
CCC(=O)NC(=S)Nc1ccc(NC(=S)NC(=O)c2ccc(C)cc2)cc1	-12.0%	1.9	-4.0%	2.6%	-9.5%
CC1=C(C(=O)Nc2ccccc2)C(c2ccccc2C)n2nc(SCC(=O)c3ccc(C)cc3)nc2N1 (stereo not drawn)	?	nt	nt	22.3%	7.8%
COc1cc(/C=C2/CC/C(=C/c3ccc(O)c(OC)c3)C2=O)ccc1O	0.891µM*	-1.2	?	-22.4%	?
CCn1c(SCC(=O)NCc2ccccc2)nc2c(c1=O)SC(C)C2 (stereo not drawn)	-16.0%	-7.3	18.2%	-15.5%	-11.3%
O=C(NC(=S)Nc1ccccc1Cl)c1csnn1	15.8µM*	-6.5	50.1µM*	-12.3%	?
Cc1[nH]c2ccccc2c1C(=O)COC(=O)c1c(-c2c(F)cccc2Cl)noc1C	8.7%	-1.6	7.8%	?	14.1µM*
CC(=O)N1CC[n+]2c(-c3ccc(Cl)cc3Cl)csc21	?	-1.6	31.6µM*	-11.5%	?
COc1ccc(C(=O)c2cc(C(C)=O)c(Nc3ccccc3)s2)cc1	-9.0%	2.4	50.1µM*	-27.0%	?
CCCSc1cc(NCCOC(C)=O)c([N+](=O)[O-])c2nonc12	?	-38.8*	-17.1%	?	-5.6%
CC(C)c1cccc(C(C)C)c1NS(=O)(=O)c1cccs1	-7.1%	nt	nt	-13.0%	-3.3%
Cc1nc2ccc(S(=O)(=O)N(CC(=O)Nc3cccc(C)c3C)Cc3ccccc3)cc2s1	13.0%	nt	nt	3.0%	-12.5%
CCn1c(=O)cc(SCC(=O)NCCc2cccc(C)c2)c2ccccc21	?	nt	nt	-23.1%	0.6%
CCCOc1cccc(C(=O)Nc2ccc(-c3cc4ccccc4oc3=O)c(C)c2)c1	-5.8%	nt	nt	-21.9%	-13.1%
COc1ccccc1CNC(=O)CSc1ncc(S(=O)(=O)c2ccc(C)c(Cl)c2)c(=O)[nH]1	-10.5%	nt	nt	-8.5%	-2.5%
Cc1ccc(N=C2NC(=O)/C(=C/c3cccn3C)S2)cc1	6.31µM*	1.6	7.4%	?	2.5%
CCc1ccc2occ(CC(=O)Nc3nnc(C)s3)c2c1	4.2%	nt	nt	-1.1%	-2.4%
CC(C)CN(CC(C)C)C1=N/C(=C\c2ccco2)C(=O)N1c1ccccc1	?	0.3	31.6µM*	-23.4%	-8.9%
COCCNc1cc(N2CCN(C3CCCCC3)CC2)c2noc3c2c1C(=O)c1ccccc1-3	11.2µM*	nt	nt	-27.2%	-0.2%
CCOC(=O)c1c(C)oc2c1c(C=NCc1ccccn1)c(O)c1ccccc12	12.6µM*	-53.0*	17.8µM*	?	-7.8%
COC(=O)Cc1[nH]n(-c2nc3ccccc3s2)c(=O)c1C(C)=Nc1ccc(Cl)cc1	?	5.6	79.4µM*	-4.4%	2.9%
CC(=O)Nc1ccc(S(=O)(=O)NNC(=S)NCc2ccco2)cc1	nt	nt	44.7µM*	nt	nt
COC(=O)[C@H](CC(C)C)NC(=O)Nc1ccc(S(N)(=O)=O)cc1	-12.9%	-1.8	79.4µM*	-18.3%	-4.4%
CC(=O)Nc1nonc1-c1nnc(SCC(=O)Nc2cc(C)ccc2C)n1-c1ccccc1	-13.6%	nt	nt	-23.6%	-7.9%
COc1ccc(-c2csc(-c3[nH]cnc3N)n2)cc1	11.2µM*	-0.7	8.2%	15.8µM*[quencher]	-1.0%
CCOC(=O)c1c(/N=C/c2ccc(OC)cc2O)sc2c1CCN(C)C2	?	-19.7	-21.7%	?	-10.8%
CCCCOc1ccc(C2=NC(c3ccccc3)=Nc3ccc(OC)cc3N2)cc1	?	nt	nt	?	6.4%
C=CCc1cccc(/C=N/NC(=O)CN2CCN(Cc3ccccc3)CC2)c1O	nt	-0.8	-0.4%	nt	nt
COC(=O)CCCC1=CC2=CC(=O)C(C)(OC(=O)c3cccs3)C(=O)C2=CN1C1CCCC1 (stereo not drawn)	25.1µM*	-43.2*	-1.3%	-16.9%[11.6 µM]	?
